{
  "source": "paper PMC12136788",
  "binders": {"B1": {"name": "chr5:64741823:64741824:+_ENSMUSG00000029174_ENSMUST00000119756|mus_mus|motif|central (ssRNA)", "RNA": "GGGAGUUCUACAGUCCGACGAUCAAUAAAUAUGUCAGACCCCACAGCUACAGGUCCCACACUAGCAAUAACAGGGAAUCGGAAAACUGUGAUUUCCUUAUGAAACAUUUACCUGUGACUUGAAAGGGUAAGCAAAAACCAUACCAACAGAGGAUUGAGCAUCA"}, "B2": {"name": "chr16:94664741:94664742:+_ENSMUSG00000040785_ENSMUST00000117648|mus_hu|mus_mus_mus_hu_False|1_98 (ssRNA)", "RNA": "GGGAGUUCUACAGUCCGACGAUCUGGUACUGAUCUUUGCAUUGGAUAUUCAGGAGAAAGGCUGGCCAAGGGUGUAUAUAUGCUGGUGUACUGGGGCAAACCUGGUAACACGUUUAUGUAUGCUGGCGGUGUCUGGGUGCCAAACAACAGAGGAUUGAGCAUCA"}, "B3": {"name": "chr1:44133529:44133530:+_ENSG00000066135_ENST00000372396|hu_mus|FALSE|FALSE (ssRNA)", "RNA": "GGGAGUUCUACAGUCCGACGAUCGAACUCGGCUGCUUCCGGUGUGGGCAGAGUGUGGUCAAUAACCAUGCUGUCCUUCCCAGCUUUCCAAAGUUUGUAGCGUUCCGGCUGGAACCUCCUCACGAACACGUCCAUGGAGAUCUUCAACAGAGGAUUGAGCAUCA"}, "B4": {"name": "chr10:75008345:75008346:-_ENSG00000213551_ENST00000372950|hu_hu|motif|central (ssRNA)", "RNA": "GGGAGUUCUACAGUCCGACGAUCCUAUAUCUUAGUCACACACCAGAGUUAAGCCAUCUGUCUUUGCUCAUUUUUCCCUCGGUGGACAACAUAAUAUGUUGGGAAGGGCUUUCCAGGAGGGCAUAACCGGGAGAUGAAUCUUACCAACAGAGGAUUGAGCAUCA"}, "B5": {"name": "chr1:225611761:225611762:-_ENSG00000143815_ENST00000272163|hu_mus|hu_hu_hu_mus_True|8_88 (ssRNA)", "RNA": "GGGAGUUCUACAGUCCGACGAUCCCAGGCCAUCGGCCUCUGACCACUUCACCAUCGACAAACUUCCUACUUGGCAUUUUCUAAAAUUAGUCUGGCCGCGCUCCGGCGGGAACUCCAGCCACUCCAGGGAGAAUAGUAGCAGCCCAACAGAGGAUUGAGCAUCA"}, "B6": {"name": "chr2:179515052:179515053:+_ENSMUSG00000000305_ENSMUST00000000314|mus_hu|FALSE|FALSE (ssRNA)", "RNA": "GGGAGUUCUACAGUCCGACGAUCGCUGUCCCAUGCAGUCACCGUGAACGCCACCUGCUCGGAGGGGACCUGCAGCUCCCGGGUGGCGAAGACUGUCCCAUCUGCCCCAACUUUGAAGUCCAUGCUGUUGGUCUCAUAUUGUGUCAACAGAGGAUUGAGCAUCA"}, "B7": {"name": "chr3:169711627:169711628:+_ENSG00000008952_ENST00000337002|hu_hu|motif|central (ssRNA)", "RNA": "GGGAGUUCUACAGUCCGACGAUCUAAAAACAUACCCUUACAUGGUCUUAAUUUUAUGAAUUUAAGUGUUGAGAAAUAUCGGAAUAAUAAGUAACAAUUAAAAUAAAAUGUUUUAUUUGUAAAUUAUGUACAGAAUACACUUUACAACAGAGGAUUGAGCAUCA"}, "B8": {"name": "13037762_13037882_4555_3pUTR_ENSMUSG00000029571_ENSMUST00000031556|mouse|control|control (ssRNA)", "RNA": "GGGAGUUCUACAGUCCGACGAUCUAAAAGGUACUCCUAUUUUAAAAACAUAUGAAUGAAACUAUCUUCUAAAAUAAGACGCAAUGUGUUAACAACCAGUUGAUUUAAGCACUUUAAAAGGCAGAAUGGAAAAGUCGGCACACCCAACAGAGGAUUGAGCAUCA"}, "B9": {"name": "chr6:13577978:13577979:-_ENSMUSG00000042742_ENSMUST00000045235|mus_hu|FALSE|FALSE (ssRNA)", "RNA": "GGGAGUUCUACAGUCCGACGAUCAAAAAGAAUUAUCACCAAUUACAAAAAGUUCAGUAAAUAUUGGAUCAUCAGACAAAAAAGGAACAUAAAAUGACUUUCUGUAACAUCACAAUUUUAGUUAGAAAAAAGAAAAAGAUAAGUCAACAGAGGAUUGAGCAUCA"}, "B10": {"name": "chr11:99246628:99246629:-_ENSMUSG00000019761_ENSMUST00000103131|mus_mus|FALSE|FALSE (ssRNA)", "RNA": "GGGAGUUCUACAGUCCGACGAUCAUAGUUUGCAUCAGUAAGAAAGUUUAUUGAAAUUUAUUAGUAAAUGAGAAAUUAAUAAGUAAGUGAGAAAGUUUUCUUCUUUUUUCUCCACAAAAGAACACUUUCUGAUAGAUGAAAAGACAACAGAGGAUUGAGCAUCA"}, "B11": {"name": "chr7:7676484:7676485:-_ENSG00000106399_ENST00000223129|hu_mus|FALSE|FALSE (ssRNA)", "RNA": "GGGAGUUCUACAGUCCGACGAUCAAGUAUCACUUUUAAAAAAAGUUUAUAAAAAGGCUUAGUUGUAAACUGUCAUAAUAGAUUUACAAAAAAAUAUAUAUAUAUAAAAGAACAAAUUAAAUAUUAGAAAUUAUAGGAGUCGCUCAACAGAGGAUUGAGCAUCA"}, "B12": {"name": "chr4:95690885:95690886:+_ENSMUSG00000028572_ENSMUST00000156910|mus_mus|mus_mus_mus_hu_False|8_78 (ssRNA)", "RNA": "GGGAGUUCUACAGUCCGACGAUCUUUAGAAAAUGUUAAAUACCAUGCUAAAAUAUUGUAAUUUUAAUAUUUUAUUUUACCAGAAGUCACAGGCAAGCAGACACUACAAGAAUAUAUGAAAAUGAAACAACAGUGUAUAACUGUCAACAGAGGAUUGAGCAUCA"}, "B13": {"name": "chr19:15271055:15271056:-_ENSG00000074181_ENST00000263388|hu_mus|FALSE|FALSE (ssRNA)", "RNA": "GGGAGUUCUACAGUCCGACGAUCAUAUAUAUUUUGUAAAAAAUAAUAAUAAUAAUAAGUUUGUUUAAAUGAAUUUGUCUCUAUACAAAAUGUAAAAAAGAAAAAAAUAAUAACUCACUCUUGUCAGAGUGUGAGACAAUGAGACAACAGAGGAUUGAGCAUCA"}, "B14": {"name": "chr11:31834330:31834331:+_ENSMUSG00000020300_ENSMUST00000109412|mus_mus|FALSE|FALSE (ssRNA)", "RNA": "GGGAGUUCUACAGUCCGACGAUCAUAAAGUUCAGAGUAAUAGAUAAUCAUUGUUUAUGCCCUGUAAAGAAGUGGAACCAAAUCAUCUGUAAACACGCUUGUCACACAAUCACAAGUAAAUAUUAGCAGAAUAACAAUUUCUUACAACAGAGGAUUGAGCAUCA"}, "B15": {"name": "chr1:90180492:90180493:+_ENSG00000171488_ENST00000370454|hu_hu|motif|central (ssRNA)", "RNA": "GGGAGUUCUACAGUCCGACGAUCUUUCAUUUGCUCCCGGACGUCAGAAGGCAGAGUUUCAAACAGAGCAUCUUCGGCAACGGAACCAGCUCGCUUCAGAGCCCGACAGUCACCCAGUUCAGGAGGGAGGAUUUCAAAGUGAUUCAACAGAGGAUUGAGCAUCA"}, "B16": {"name": "chr1:39494447:39494448:+_ENSG00000168653_ENST00000372967|hu_mus|hu_hu_hu_mus_False|38_58 (ssRNA)", "RNA": "GGGAGUUCUACAGUCCGACGAUCGCACCGAGCGGCGUUCUUAUAGGGCUGUUCUGCGCUUAGGAACAUAAAGUGCCGAUCUAUGUUGAUGCCCAGCCUUUUCUGGAUGUCAAGGAAAGGCAUGGCUCUGCAGUGCCCUUGUCACAACAGAGGAUUGAGCAUCA"}, "B17": {"name": "131003253_131003911_1761_CDS_ENSMUSG00000068267_ENSMUST00000089510|mouse|control|control (ssRNA)", "RNA": "GGGAGUUCUACAGUCCGACGAUCCAAGGGCCAAAGACUGGGCCAGAGAAAGGGAUCUGGGGAGGUGGAAAGCAGGCAGAGGCAGGCUCGGUUCUUCCUAGUCACGUGGACCAGAUCGUGUUCCAAAUGAAGGAUGUGACUCUGCAACAGAGGAUUGAGCAUCA"}, "B18": {"name": "chr7:7679991:7679992:-_ENSG00000106399_ENST00000396682|hu_hu|hu_hu_hu_mus_False|48_58 (ssRNA)", "RNA": "GGGAGUUCUACAGUCCGACGAUCUGGGAUGAAUCUUUUCCAGCUUCCCCACGAAGCACACGGGCCGGUCGAUAUACUGAGCUAGCAUGCCGGCGUUGACGCGCGCUUUGGGGAGCUGCAUUAUGUCCUCCAUGAUUCUGCCGCCAACAGAGGAUUGAGCAUCA"}, "B19": {"name": "chr7:75932113:75932114:+_ENSG00000106211_ENST00000248553|hu_hu|hu_hu_hu_mus_False|38_78 (ssRNA)", "RNA": "GGGAGUUCUACAGUCCGACGAUCCUGCGACCACUCAUCGGGCAACCGGGGCACCCCGAAGGCCUGGUCGAAGAGGCGGCUGUGUGCAGGGUACCAGCGGAAGGGGUGUUCCCAGCUCGGGCUCCGCAGCAGCGAGAAGGGCACCAACAGAGGAUUGAGCAUCA"}, "B20": {"name": "chr12:3264740:3264741:-_ENSMUSG00000020671_ENSMUST00000021001|mus_mus|FALSE|FALSE (ssRNA)", "RNA": "GGGAGUUCUACAGUCCGACGAUCCCAUAUCUGUAGCUUGAUCUUCUUUCCUUGUAGUUCCACUGUUUUGAUCUUAAAGUCUAUUCCUAUGGUGGAAAUAAAGGUGGUAUUGAAGGCAUCGUCCGAAAAACGAAAAAGGACGCACAACAGAGGAUUGAGCAUCA"}, "B21": {"name": "chr7:92085846:92085847:+_ENSG00000157259_ENST00000287957|hu_mus|FALSE|FALSE (ssRNA)", "RNA": "GGGAGUUCUACAGUCCGACGAUCGUUAAAACUGAGGCUUUAUACCUGCGAAGUAAGUAUGUCCCAGGUUUGGUUUUGUAACUACAAGUGGUUGGCAACUGUUUCCUUAAUAGUUAUCGCAGGAGUAGGUCCAACGUGAGUCCACAACAGAGGAUUGAGCAUCA"}, "B22": {"name": "chr21:34877999:34878000:-_ENSG00000159131_ENST00000381815|hu_hu|motif|central (ssRNA)", "RNA": "GGGAGUUCUACAGUCCGACGAUCGUCAAUUGCACUGUCAAAUUCUACACGAUUUUUAUACAGUUUAUGAUUAAUUACUCGGGUGGGAAUACCAGCUCUUUCCGCUUUAUCUAACCCAGCUACUGCGGCUUUGUUGGAGAUAACCAACAGAGGAUUGAGCAUCA"}},
  "note": "In all, about 24,000 sequences were measured (“enrichment r”: median about 0.99, highest 2% from about 3.7 on). The entries come from a sample that favours the highest values as a whole.",
  "data": [
    {"target": "T1, UNK ZnF1-3 (human, UniProt Q9C0B0 31-174)", "T1 sequence": "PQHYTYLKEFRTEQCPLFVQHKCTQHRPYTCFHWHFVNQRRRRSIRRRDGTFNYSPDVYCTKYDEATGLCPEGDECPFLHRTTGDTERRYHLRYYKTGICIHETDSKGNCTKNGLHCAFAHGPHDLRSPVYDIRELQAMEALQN", "assay": "nsRBNS (natural sequence RNA bind-n-seq); RBNS binding buffer (assumed for nsRBNS): 25 mM Tris pH 7.5, 150 mM KCl, 3 mM MgCl2, 0.01% Triton X-100, 500 ug/ml BSA, 20 U/ml SUPERase-In, 4 C; UNK is unkempt and MSI1 is Musashi-1; names of the RNAs are library labels; protein concentration not given here; high values mean tight binding", "units": {"binding signal": "enrichment R"}, "values": [
      {"binder": "B1", "binding signal": 1.44},
      {"binder": "B2", "binding signal": 0.999},
      {"binder": "B3", "binding signal": 0.602},
      {"binder": "B4", "binding signal": 1.77},
      {"binder": "B5", "binding signal": 1.19},
      {"binder": "B6", "binding signal": 0.755},
      {"binder": "B7", "binding signal": 5.94},
      {"binder": "B8", "binding signal": 1.37},
      {"binder": "B9", "binding signal": 3.59},
      {"binder": "B10", "binding signal": 19.7},
      {"binder": "B11", "binding signal": 21.9},
      {"binder": "B12", "binding signal": 1.97},
      {"binder": "B13", "binding signal": 4.58},
      {"binder": "B14", "binding signal": 0.945},
      {"binder": "B15", "binding signal": 3.35},
      {"binder": "B16", "binding signal": 0.477},
      {"binder": "B17", "binding signal": 1.29},
      {"binder": "B18", "binding signal": 0.406},
      {"binder": "B19", "binding signal": 0.969},
      {"binder": "B20", "binding signal": 1.8},
      {"binder": "B21", "binding signal": 0.838},
      {"binder": "B22", "binding signal": 0.651}
    ]}
  ]
}
